Structures are written as SMILES. About 83,000 compounds went through this panel and 20% of them were active in at least one assay; those are over-represented in the sample as a whole.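 The endpoint reported here, percent growth, reads 100 for growth as untreated, 0 for no net growth and -100 for all cells dead.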 The source made the active and inactive calls. Rule for the calls: active = growth percent below 10; inactive = the rest.

The values below come from PubChem BioAssay (NCI).

The first assay concerns BT-549 breast. Kind of assay: NCI-60 one-dose screen, 48 h (100 = growth as untreated, 0 = no growth, -100 = all killed). As to conditions: 10 µM unless noted.
Regarding `CC(=O)c1ccc(Nc2nc(NCCO)nc(Nc3ccc(Cl)cc3)n2)cc1`, the growth was 97.3% (inactive).
On to `Cc1ccc(C2CC(c3ccc(Nc4nc(NCCO)nc(Nc5ccc(Cl)cc5)n4)cc3)=NN2c2cc(Cl)cc(Cl)c2)cc1` (stereo not drawn), for which the growth was 95.9% (inactive).
Same read-out and setting: under `CCCCN1CCN(c2ccc3nc(-c4ccc5nc(-c6ccc(OC)c(OC)c6)[nH]c5c4)[nH]c3c2)CC1` stands -59% (active); under `Cc1cccc(NC(=O)c2sc3nc4c(cc3c2N)CCCC4)c1C`, 37.5% (inactive).
On the same count and under the same terms, under `CCOC(=O)c1cc2c(n1Cc1cc(OC)c(OC)c(OC)c1)-c1oncc1CCC2` stands 31.9% (inactive); under `Clc1ccc(Oc2ccc(Nc3ncnc4onc(-c5ccccc5)c34)cc2)c(Cl)c1`, 90.2% (inactive); under `O=C(Nc1ccc(C23CC4CC(CC(c5ccccc5)(C4)C2)C3)cc1)c1cccs1`, 68.9% (inactive).
For the molecule `COc1cc(C(=O)Nc2ccc(-c3nc4ccccc4[nH]3)cc2)cc(OC)c1OC`, the growth was 60.6% (inactive).
On the same count and under the same terms, under `CCOC(=O)C1(C(=O)OCC)N=C(c2ccccc2)C=C1c1ccccc1` stands 97.9% (inactive).
In the case of `CC1=C(CC(=O)c2cccc([N+](=O)[O-])c2)C(=O)c2ccccc2C1=O`, the growth was 2.6% (active).
On the same count and under the same terms, to `O=c1cc(NC2CCN(CCCc3ccccc3)CC2)c2cc(Cl)ccc2o1` belongs 17.8% (inactive); to `O=S(=O)(Nc1ncccn1)c1ccc(NC2Nc3nc4ccccc4nc3S2)cc1` (stereo not drawn), 95.9% (inactive); to `COc1ccc(-c2cc(=O)c3c(OC)c4ccoc4c(/C=C/C=O)c3o2)cc1`, -22.9% (active).
Same read-out and setting: to `COc1cccc2cc(N(C)c3nc(C)nc4ccsc34)ccc12` belongs 13.3% (inactive); to `CC[C@@H](C)[C@H](NC(=O)Cn1cc(CNC(=O)[C@@H](NC(=O)OCc2ccccc2)C(C)C)nn1)C(=O)O`, 107% (inactive).
In the case of `COc1cc(/C=C/C(=O)c2ccc(Nc3nc(NCCO)nc(N4CCOCC4)n3)cc2)cc(OC)c1OC`, the growth is 33.5% (inactive).
Still for that read-out and setting: to `Cc1ccccc1CNC(=O)C1CN(c2ccc(Cl)cc2)N(c2ccc(Cl)cc2)C1=O` (stereo not drawn) belongs 90.6% (inactive); to `COc1ccc(Cn2c(Br)c3c(c2-c2cc(OC)c(OC)c(OC)c2)CCc2sc(NC(C)=O)nc2-3)cc1`, 74.2% (inactive); to `CC(C)(C)c1ccc(C2CC(=O)C3=C(C2)Nc2ccccc2N(C(=O)c2ccccc2Cl)C3c2ccc(F)cc2)cc1` (stereo not drawn), 44.4% (inactive).
Still for that read-out and setting: under `CCOC(=O)c1ccc(N=Cc2sc(=O)[nH]c2O)cc1` stands 101% (inactive).
Same read-out and setting: under `COC(=O)/C(CCC=C(C)C)=C1\[C@@H](OC(C)=O)C[C@@]2(C)[C@H]1C[C@@H](O)[C@H]1[C@@]3(C)CC[C@H](NCc4ccccc4)[C@@H](C)[C@@H]3CC[C@@]12C` stands 76.2% (inactive); under `Cc1cccc2c(=O)c3c(sc12)c(NCCCNCCO)nc1ccccc13`, 73% (inactive); under `C[C@@H](C(=O)NCCCC#Cc1cnc(Nc2ccc(C#N)cc2)nc1NC1CC1)N(C)C(=O)/C=C/CN(C)C`, 32.3% (inactive).
`COc1ccc(/C=c2\sc3n(c2=O)NC2C(N=3)N(C)C(=O)N2C)cc1` (stereo not drawn): the growth was 111% (inactive).
On the same count and under the same terms, to `Cn1cc([C@@H]2Nc3ccc4[nH]ncc4c3[C@H]3[C@H]4CCC(C4)[C@H]32)c(C(F)(F)F)n1` belongs 54.6% (inactive); to `COc1cc2cc3c(=O)n4c(cc5cc(OC)ncc54)c(=O)n3c2cn1`, 106% (inactive); to `COc1ccccc1C(=O)/C=C/c1ccccc1`, 77.5% (inactive).
Same read-out and setting: to `CCCc1c(C)c2sc(=O)[nH]c2[nH]c1=O` belongs 110% (inactive); to `Clc1ccc(Nc2scc3[n+]2CCC3)cc1`, 99.2% (inactive); to `CNCCNc1nc2ccccc2c2c(=O)c3cc(F)ccc3sc12`, 82.4% (inactive).
Still for that read-out and setting: under `O=C(Nc1ccc(Cl)cc1)c1cc2ccccc2cc1OP(=O)(O)O` stands 11.7% (inactive); under `COc1cc(C=C2C(=O)N(C)C(=O)N(C)C2=O)cc(CN2CCCCC2)c1O`, 101% (inactive).
As to `O=C(Nc1ncc(Cc2cccc(C(F)(F)F)c2)s1)C1COc2ccccc2O1` (stereo not drawn), the growth is 90.7% (inactive).
`Cc1c(-c2noc(-c3ccc([N+](=O)[O-])cc3)n2)no[n+]1[O-]`: the growth was 95.7% (inactive).
In the case of `O=C(N/N=C/c1ccccc1Cl)C(=O)Nc1cccc(C(F)(F)F)c1`, the growth is 112% (inactive).
Still for that read-out and setting: to `O=C(NC1CCN(Cc2ccccc2)CC1)c1cc2nc(-c3ccc(Cl)s3)cc(C(F)(F)F)n2n1` belongs 66% (inactive).
On the same count and under the same terms, to `COc1cccc(-c2nn(C)c3sc(C(=O)NCCN4CCN(c5ccccc5F)CC4)cc23)c1` belongs 90.8% (inactive); to `COc1ccc(C(=O)C2CC2c2ccc(Cl)cc2)cc1` (stereo not drawn), 57.3% (inactive); to `Nc1ccc(C2c3ccccc3Oc3ccccc32)cc1`, 109% (inactive).

A further assay concerns MDA-MB-435 melanoma. The description is as above. As to conditions: 10 µM unless noted.
For `CC(=O)c1ccc(Nc2nc(NCCO)nc(Nc3ccc(Cl)cc3)n2)cc1`, the growth was 59.4% (inactive).
Same read-out and setting: under `Cc1ccc(C2CC(c3ccc(Nc4nc(NCCO)nc(Nc5ccc(Cl)cc5)n4)cc3)=NN2c2cc(Cl)cc(Cl)c2)cc1` (stereo not drawn) stands 98.8% (inactive).
On the same count and under the same terms, under `CCCCN1CCN(c2ccc3nc(-c4ccc5nc(-c6ccc(OC)c(OC)c6)[nH]c5c4)[nH]c3c2)CC1` stands -64.5% (active); under `Cc1cccc(NC(=O)c2sc3nc4c(cc3c2N)CCCC4)c1C`, -40.6% (active).
Same read-out and setting: to `CCOC(=O)c1cc2c(n1Cc1cc(OC)c(OC)c(OC)c1)-c1oncc1CCC2` belongs -53.9% (active).
Regarding `Clc1ccc(Oc2ccc(Nc3ncnc4onc(-c5ccccc5)c34)cc2)c(Cl)c1`, the growth was 103% (inactive).
Same read-out and setting: under `O=C(Nc1ccc(C23CC4CC(CC(c5ccccc5)(C4)C2)C3)cc1)c1cccs1` stands 44.9% (inactive).
The same measure, in the same setting: under `COc1cc(C(=O)Nc2ccc(-c3nc4ccccc4[nH]3)cc2)cc(OC)c1OC` stands -25.2% (active); under `CCOC(=O)C1(C(=O)OCC)N=C(c2ccccc2)C=C1c1ccccc1`, 103% (inactive); under `CC1=C(CC(=O)c2cccc([N+](=O)[O-])c2)C(=O)c2ccccc2C1=O`, -56.1% (active).
The same measure, in the same setting: to `O=c1cc(NC2CCN(CCCc3ccccc3)CC2)c2cc(Cl)ccc2o1` belongs -8.02% (active).
For `O=S(=O)(Nc1ncccn1)c1ccc(NC2Nc3nc4ccccc4nc3S2)cc1` (stereo not drawn), the growth is 98.3% (inactive).
Same read-out and setting: under `COc1ccc(-c2cc(=O)c3c(OC)c4ccoc4c(/C=C/C=O)c3o2)cc1` stands 21.5% (inactive); under `COc1cccc2cc(N(C)c3nc(C)nc4ccsc34)ccc12`, -16.1% (active).
Still for that read-out and setting: to `CC[C@@H](C)[C@H](NC(=O)Cn1cc(CNC(=O)[C@@H](NC(=O)OCc2ccccc2)C(C)C)nn1)C(=O)O` belongs 102% (inactive); to `COc1cc(/C=C/C(=O)c2ccc(Nc3nc(NCCO)nc(N4CCOCC4)n3)cc2)cc(OC)c1OC`, 10.1% (inactive).
The same measure, in the same setting: to `Cc1ccccc1CNC(=O)C1CN(c2ccc(Cl)cc2)N(c2ccc(Cl)cc2)C1=O` (stereo not drawn) belongs 35.9% (inactive); to `COc1ccc(Cn2c(Br)c3c(c2-c2cc(OC)c(OC)c(OC)c2)CCc2sc(NC(C)=O)nc2-3)cc1`, -57% (active); to `CC(C)(C)c1ccc(C2CC(=O)C3=C(C2)Nc2ccccc2N(C(=O)c2ccccc2Cl)C3c2ccc(F)cc2)cc1` (stereo not drawn), -80.1% (active).
With `CCOC(=O)c1ccc(N=Cc2sc(=O)[nH]c2O)cc1`, the growth was 103% (inactive).
On to `COC(=O)/C(CCC=C(C)C)=C1\[C@@H](OC(C)=O)C[C@@]2(C)[C@H]1C[C@@H](O)[C@H]1[C@@]3(C)CC[C@H](NCc4ccccc4)[C@@H](C)[C@@H]3CC[C@@]12C`, for which the growth is 75.7% (inactive).
Still for that read-out and setting: under `Cc1cccc2c(=O)c3c(sc12)c(NCCCNCCO)nc1ccccc13` stands 29.5% (inactive); under `C[C@@H](C(=O)NCCCC#Cc1cnc(Nc2ccc(C#N)cc2)nc1NC1CC1)N(C)C(=O)/C=C/CN(C)C`, 24.5% (inactive); under `COc1ccc(/C=c2\sc3n(c2=O)NC2C(N=3)N(C)C(=O)N2C)cc1` (stereo not drawn), 89.6% (inactive).
Still for that read-out and setting: under `Cn1cc([C@@H]2Nc3ccc4[nH]ncc4c3[C@H]3[C@H]4CCC(C4)[C@H]32)c(C(F)(F)F)n1` stands -1.69% (active); under `COc1cc2cc3c(=O)n4c(cc5cc(OC)ncc54)c(=O)n3c2cn1`, 110% (inactive); under `COc1ccccc1C(=O)/C=C/c1ccccc1`, 78.4% (inactive).
Still for that read-out and setting: under `CCCc1c(C)c2sc(=O)[nH]c2[nH]c1=O` stands 112% (inactive); under `Clc1ccc(Nc2scc3[n+]2CCC3)cc1`, 97.7% (inactive); under `CNCCNc1nc2ccccc2c2c(=O)c3cc(F)ccc3sc12`, -61.1% (active).
As to `O=C(Nc1ccc(Cl)cc1)c1cc2ccccc2cc1OP(=O)(O)O`, the growth was 15.8% (inactive).
As to `COc1cc(C=C2C(=O)N(C)C(=O)N(C)C2=O)cc(CN2CCCCC2)c1O`, the growth is 103% (inactive).
Same read-out and setting: to `O=C(Nc1ncc(Cc2cccc(C(F)(F)F)c2)s1)C1COc2ccccc2O1` (stereo not drawn) belongs 59.1% (inactive); to `Cc1c(-c2noc(-c3ccc([N+](=O)[O-])cc3)n2)no[n+]1[O-]`, 106% (inactive); to `O=C(N/N=C/c1ccccc1Cl)C(=O)Nc1cccc(C(F)(F)F)c1`, 98.4% (inactive).
The same measure, in the same setting: to `O=C(NC1CCN(Cc2ccccc2)CC1)c1cc2nc(-c3ccc(Cl)s3)cc(C(F)(F)F)n2n1` belongs -82% (active).
Same read-out and setting: under `COc1cccc(-c2nn(C)c3sc(C(=O)NCCN4CCN(c5ccccc5F)CC4)cc23)c1` stands -55.7% (active); under `COc1ccc(C(=O)C2CC2c2ccc(Cl)cc2)cc1` (stereo not drawn), 95.6% (inactive).
In the case of `Nc1ccc(C2c3ccccc3Oc3ccccc32)cc1`, the growth is 104% (inactive).
